Data taken from publication PMC4081100, “A DNA-binding-site landscape and regulatory network analysis for NAC transcription factors in Arabidopsis thaliana”.

Tests used:
Experiment in all cases: universal protein binding microarray (PBM); transcription factors of Arabidopsis thaliana; high values mean tight binding
Conditions in all cases: protein: recombinant; tags: GST; chain copies: 2; dsDNA, one strand shown
GST-ANAC092(1-176) = target: T1, GST-ANAC092(1-176) (Arabidopsis thaliana, UniProt Q9FKA0 1-176)
T1 sequence: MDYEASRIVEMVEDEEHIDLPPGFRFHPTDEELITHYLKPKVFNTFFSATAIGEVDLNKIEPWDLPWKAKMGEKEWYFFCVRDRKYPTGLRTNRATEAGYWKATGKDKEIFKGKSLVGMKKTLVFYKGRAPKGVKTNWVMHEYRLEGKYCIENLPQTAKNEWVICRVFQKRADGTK
Summary of the method: (§1)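 GST-tagged proteins (NAC-domain, full-length or DNA-binding-domain) were induced in cells, with zinc acetate supplied for zinc-finger proteins, then purified on glutathione–Sepharose 4B. Each was tested in duplicate at 200 to 500 nM final on custom all-10-mer Agilent 4 × 180K arrays rendered double-stranded by primer extension. The binding value is the normalised enrichment score (E-score) across gapped and ungapped 8-mers.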

GST-NTL6(1-168) = GST-NTL6(1-168) (Arabidopsis thaliana, UniProt Q9SCK6 1-168)
Sequence of GST-NTL6(1-168) (Q9SCK6 1-168): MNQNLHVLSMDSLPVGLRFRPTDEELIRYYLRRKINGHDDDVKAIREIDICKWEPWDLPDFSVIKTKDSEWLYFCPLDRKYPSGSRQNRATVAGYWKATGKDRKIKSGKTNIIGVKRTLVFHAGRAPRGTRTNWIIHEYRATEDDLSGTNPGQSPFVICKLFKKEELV
Summary of the method: as §1

GST-ANAC019 NAC domain = target: T2, GST-ANAC019 NAC domain (Arabidopsis thaliana, UniProt Q9C932 14-162)
T2 sequence: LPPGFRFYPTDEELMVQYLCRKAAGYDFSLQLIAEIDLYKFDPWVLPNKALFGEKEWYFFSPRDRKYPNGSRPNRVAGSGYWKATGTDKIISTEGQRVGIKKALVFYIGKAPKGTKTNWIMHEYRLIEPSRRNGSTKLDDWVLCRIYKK
Summary of the method: as §1

GST-ANAC055(1-171) = target: T3, GST-ANAC055(1-171) (Arabidopsis thaliana, UniProt Q9LDY8 1-171)
T3 sequence: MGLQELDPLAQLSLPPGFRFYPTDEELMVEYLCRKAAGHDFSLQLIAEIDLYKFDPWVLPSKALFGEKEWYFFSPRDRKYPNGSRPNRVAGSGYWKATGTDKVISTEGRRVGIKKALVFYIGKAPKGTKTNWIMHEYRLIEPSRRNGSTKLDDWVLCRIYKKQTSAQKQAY
Summary of the method: as §1

GST-ATAF1 NAC domain = target: T4, GST-ATAF1 NAC domain (Arabidopsis thaliana, UniProt Q39013 7-158)
T4 sequence: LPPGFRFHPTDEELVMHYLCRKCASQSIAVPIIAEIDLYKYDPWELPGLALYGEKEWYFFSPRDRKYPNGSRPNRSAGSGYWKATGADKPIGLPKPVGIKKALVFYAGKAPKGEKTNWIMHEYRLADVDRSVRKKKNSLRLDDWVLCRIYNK
Summary of the method: as §1

[1] = target: T5, GST-ANAC092(1-285) full length (Arabidopsis thaliana, UniProt Q9FKA0 1-285)
T5 sequence: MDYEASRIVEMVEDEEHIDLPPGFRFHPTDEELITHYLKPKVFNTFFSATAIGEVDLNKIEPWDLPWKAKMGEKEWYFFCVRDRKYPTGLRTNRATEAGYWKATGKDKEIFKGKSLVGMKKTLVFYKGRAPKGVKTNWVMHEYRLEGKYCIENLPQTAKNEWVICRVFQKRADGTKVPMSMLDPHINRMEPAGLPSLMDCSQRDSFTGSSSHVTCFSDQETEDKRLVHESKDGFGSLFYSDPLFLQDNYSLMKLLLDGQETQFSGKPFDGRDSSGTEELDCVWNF
Summary of the method: as §1

GST-NAP(1-166) = target: T6, GST-NAP(1-166) (Arabidopsis thaliana, UniProt O49255 1-166)
T6 sequence: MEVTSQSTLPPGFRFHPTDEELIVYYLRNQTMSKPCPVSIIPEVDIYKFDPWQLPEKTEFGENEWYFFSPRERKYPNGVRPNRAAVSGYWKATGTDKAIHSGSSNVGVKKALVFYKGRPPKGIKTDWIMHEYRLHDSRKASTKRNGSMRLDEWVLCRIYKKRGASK
Summary of the method: as §1

GST-NST2(1-184) = target: T7, GST-NST2(1-184) (Arabidopsis thaliana, UniProt Q9M274 1-184)
T7 sequence: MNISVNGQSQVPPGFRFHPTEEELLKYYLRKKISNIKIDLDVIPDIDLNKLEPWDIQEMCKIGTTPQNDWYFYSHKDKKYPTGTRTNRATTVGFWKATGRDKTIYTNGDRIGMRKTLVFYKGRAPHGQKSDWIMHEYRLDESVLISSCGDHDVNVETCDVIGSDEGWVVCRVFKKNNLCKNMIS
Summary of the method: as §1

GST-NTL8 NAC domain = target: T8, GST-NTL8 NAC domain (Arabidopsis thaliana, UniProt Q9XIN7 14-156)
T8 sequence: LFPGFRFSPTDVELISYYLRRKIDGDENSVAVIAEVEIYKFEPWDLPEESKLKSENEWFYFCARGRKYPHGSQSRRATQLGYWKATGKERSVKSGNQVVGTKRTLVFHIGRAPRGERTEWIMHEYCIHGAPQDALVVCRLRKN
Summary of the method: as §1

GST-SND1(1-203) = target: T9, GST-SND1(1-203) (Arabidopsis thaliana, UniProt Q9LPI7 1-203)
T9 sequence: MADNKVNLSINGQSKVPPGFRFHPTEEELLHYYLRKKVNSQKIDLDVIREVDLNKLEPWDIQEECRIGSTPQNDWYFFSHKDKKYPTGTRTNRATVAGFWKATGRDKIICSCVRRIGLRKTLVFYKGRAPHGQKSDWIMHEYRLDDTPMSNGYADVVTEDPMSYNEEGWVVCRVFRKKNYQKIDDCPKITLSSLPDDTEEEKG
Summary of the method: as §1

GST-VND3 NAC domain = target: T10, GST-VND3 NAC domain (Arabidopsis thaliana, UniProt Q9FH59 12-162)
T10 sequence: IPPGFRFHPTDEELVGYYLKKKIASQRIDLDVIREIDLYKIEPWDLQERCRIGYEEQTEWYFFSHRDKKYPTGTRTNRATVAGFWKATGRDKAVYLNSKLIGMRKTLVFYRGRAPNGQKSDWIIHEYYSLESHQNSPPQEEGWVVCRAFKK
Summary of the method: as §1

GST-VND7 NAC domain = target: T11, GST-VND7 NAC domain (Arabidopsis thaliana, UniProt Q9C8W9 9-158)
T11 sequence: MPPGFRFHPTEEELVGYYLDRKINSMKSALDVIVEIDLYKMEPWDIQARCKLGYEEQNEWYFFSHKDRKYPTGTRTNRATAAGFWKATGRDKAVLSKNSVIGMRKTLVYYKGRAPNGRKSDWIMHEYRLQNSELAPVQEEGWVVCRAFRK
Summary of the method: as §1

| Sequence | binding signal (GST-ANAC092(1-176)) [E-score] | binding signal (GST-NTL6(1-168)) [E-score] | binding signal (GST-ANAC019 NAC domain) [E-score] | binding signal (GST-ANAC055(1-171)) [E-score] | binding signal (GST-ATAF1 NAC domain) [E-score] | binding signal [1] [E-score] | binding signal (GST-NAP(1-166)) [E-score] | binding signal (GST-NST2(1-184)) [E-score] | binding signal (GST-NTL8 NAC domain) [E-score] | binding signal (GST-SND1(1-203)) [E-score] | binding signal (GST-VND3 NAC domain) [E-score] | binding signal (GST-VND7 NAC domain) [E-score] |
| --- | --- | --- | --- | --- | --- | --- | --- | --- | --- | --- | --- | --- |
| AAGGGTAA | 0.117 | 0.194 | 0.127 | 0.0999 | 0.0524 | 0.134 | 0.117 | 0.126 | 0.444 | 0.117 | 0.223 | 0.0677 |
| AGGAAACG | 0.207 | 0.125 | 0.0614 | 0.149 | 0.208 | 0.132 | 0.183 | 0.132 | 0.451 | 0.224 | 0.109 | 0.112 |
| ATTGCTTC | 0.259 | 0.348 | 0.108 | 0.0988 | – | 0.351 | – | 0.259 | 0.278 | 0.411 | 0.143 | 0.213 |
| TAAGGAAA | 0.212 | 0.478 | – | 0.109 | 0.157 | 0.252 | 0.0748 | 0.152 | 0.424 | 0.334 | 0.16 | 0.0908 |
| TACGCTAA | 0.433 | 0.118 | – | 0.0682 | 0.19 | 0.44 | – | 0.331 | – | 0.475 | 0.171 | 0.131 |
